Key:
Assay in all cases: DAPPL (digital affinity profiling via proximity ligation, sequencing); 10 mM Tris-HCl pH 7.5, 50 mM NaCl, 1 mM DTT, 4% glycerol, room temperature, 30 min; GST-TFs on glutathione beads, 16-mer random dsDNA library, 0.1% formaldehyde crosslink after washing; high values mean tight binding
[1] = biological target: T1, FEV (Homo sapiens, UniProt Q99581 1-238); details: protein: recombinant; tags: N-terminal GST; dsDNA, one strand shown
T1 sequence: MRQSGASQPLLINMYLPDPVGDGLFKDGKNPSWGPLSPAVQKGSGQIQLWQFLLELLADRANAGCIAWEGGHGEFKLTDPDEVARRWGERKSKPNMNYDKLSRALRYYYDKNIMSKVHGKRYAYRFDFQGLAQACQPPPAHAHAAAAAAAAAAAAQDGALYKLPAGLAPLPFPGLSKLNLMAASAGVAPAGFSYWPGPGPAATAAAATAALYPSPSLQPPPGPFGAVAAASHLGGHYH
Procedure, shortened: (§1)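 GST fusions of human transcription factors were expressed in yeast and captured with glutathione beads. Once given DNA barcodes and pooled alongside a tag-only sample, they were incubated for 30 min at room temperature with 200 nmole of a random double-stranded 16-mer DNA library in Tris/NaCl/DTT/glycerol buffer, then washed, crosslinked (0.1% formaldehyde), proximity-ligated, PCR-amplified and sequenced on an Illumina NextSeq500. The binding signal of each hexamer is its read frequency for a factor divided by its frequency for the tag-only sample.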

[2] = biological target: ETV5 (Homo sapiens, UniProt P41161 1-510); details: protein: recombinant; tags: N-terminal GST; dsDNA, one strand shown
Procedure, shortened: as §1

[3] = biological target: HSF1 (Homo sapiens, UniProt Q00613 1-529); details: protein: recombinant; tags: N-terminal GST; chain copies: 3; dsDNA, one strand shown
Procedure, shortened: as §1

[4] = biological target: T2, SPIC (Homo sapiens, UniProt Q8N5J4 1-248); details: protein: recombinant; tags: N-terminal GST; dsDNA, one strand shown
T2 sequence: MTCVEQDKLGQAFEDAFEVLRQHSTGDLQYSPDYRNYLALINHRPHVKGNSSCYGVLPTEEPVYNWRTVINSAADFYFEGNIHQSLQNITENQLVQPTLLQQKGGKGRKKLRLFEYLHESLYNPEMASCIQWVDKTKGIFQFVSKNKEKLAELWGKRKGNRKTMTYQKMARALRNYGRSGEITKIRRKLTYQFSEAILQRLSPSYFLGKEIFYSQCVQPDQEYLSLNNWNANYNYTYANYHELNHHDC
Procedure, shortened: as §1

[5] = biological target: ELF4 (Homo sapiens, UniProt Q99607 1-663); details: protein: recombinant; tags: N-terminal GST; dsDNA, one strand shown
Procedure, shortened: as §1

[6] = biological target: T3, ELK4 (Homo sapiens, UniProt P28324-2 1-405); details: protein: recombinant; tags: N-terminal GST; dsDNA, one strand shown
T3 sequence: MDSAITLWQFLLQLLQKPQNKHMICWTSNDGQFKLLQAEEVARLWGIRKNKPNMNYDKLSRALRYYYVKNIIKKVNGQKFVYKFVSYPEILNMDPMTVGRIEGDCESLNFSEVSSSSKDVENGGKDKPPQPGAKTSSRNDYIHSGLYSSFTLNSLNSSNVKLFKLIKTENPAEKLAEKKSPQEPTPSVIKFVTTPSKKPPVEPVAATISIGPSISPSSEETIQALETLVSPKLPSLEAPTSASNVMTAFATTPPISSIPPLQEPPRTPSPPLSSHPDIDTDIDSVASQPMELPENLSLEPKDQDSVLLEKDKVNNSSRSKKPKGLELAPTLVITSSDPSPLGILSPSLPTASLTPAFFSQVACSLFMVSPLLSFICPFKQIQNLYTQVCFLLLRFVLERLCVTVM
Procedure, shortened: as §1

[7] = biological target: T4, ETV2 (Homo sapiens, UniProt O00321 1-342); details: protein: recombinant; tags: N-terminal GST; dsDNA, one strand shown
T4 sequence: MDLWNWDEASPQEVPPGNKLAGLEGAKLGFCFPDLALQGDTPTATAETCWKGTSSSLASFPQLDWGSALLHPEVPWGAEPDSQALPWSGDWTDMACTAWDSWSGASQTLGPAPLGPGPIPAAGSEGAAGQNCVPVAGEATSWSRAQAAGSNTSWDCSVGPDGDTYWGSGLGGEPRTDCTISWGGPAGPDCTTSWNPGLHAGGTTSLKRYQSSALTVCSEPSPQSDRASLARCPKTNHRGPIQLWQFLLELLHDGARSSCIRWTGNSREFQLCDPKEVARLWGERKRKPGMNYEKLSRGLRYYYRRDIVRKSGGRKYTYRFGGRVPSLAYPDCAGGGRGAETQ
Procedure, shortened: as §1

[8] = biological target: T5, ELF3 (Homo sapiens, UniProt P78545 1-371); details: protein: recombinant; tags: N-terminal GST; dsDNA, one strand shown
T5 sequence: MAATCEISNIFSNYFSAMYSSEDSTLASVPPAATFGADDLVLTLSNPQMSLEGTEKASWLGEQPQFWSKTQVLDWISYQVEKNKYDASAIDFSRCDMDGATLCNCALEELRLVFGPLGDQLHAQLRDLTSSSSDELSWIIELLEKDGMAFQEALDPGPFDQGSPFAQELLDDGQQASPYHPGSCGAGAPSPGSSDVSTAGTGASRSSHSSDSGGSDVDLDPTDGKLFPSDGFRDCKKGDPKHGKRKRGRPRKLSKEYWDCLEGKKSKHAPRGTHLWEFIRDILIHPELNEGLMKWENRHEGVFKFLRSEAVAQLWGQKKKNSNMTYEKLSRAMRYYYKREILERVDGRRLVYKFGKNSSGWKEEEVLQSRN
Procedure, shortened: as §1

[9] = biological target: CRX (Homo sapiens, UniProt O43186 1-299); details: protein: recombinant; tags: N-terminal GST; dsDNA, one strand shown
Procedure, shortened: as §1

[10] = biological target: ETV1 (Homo sapiens, UniProt P50549 1-477); details: protein: recombinant; tags: N-terminal GST; dsDNA, one strand shown
Procedure, shortened: as §1

[11] = biological target: T6, ERF (Homo sapiens, UniProt P50548 1-548); details: protein: recombinant; tags: N-terminal GST; dsDNA, one strand shown
T6 sequence: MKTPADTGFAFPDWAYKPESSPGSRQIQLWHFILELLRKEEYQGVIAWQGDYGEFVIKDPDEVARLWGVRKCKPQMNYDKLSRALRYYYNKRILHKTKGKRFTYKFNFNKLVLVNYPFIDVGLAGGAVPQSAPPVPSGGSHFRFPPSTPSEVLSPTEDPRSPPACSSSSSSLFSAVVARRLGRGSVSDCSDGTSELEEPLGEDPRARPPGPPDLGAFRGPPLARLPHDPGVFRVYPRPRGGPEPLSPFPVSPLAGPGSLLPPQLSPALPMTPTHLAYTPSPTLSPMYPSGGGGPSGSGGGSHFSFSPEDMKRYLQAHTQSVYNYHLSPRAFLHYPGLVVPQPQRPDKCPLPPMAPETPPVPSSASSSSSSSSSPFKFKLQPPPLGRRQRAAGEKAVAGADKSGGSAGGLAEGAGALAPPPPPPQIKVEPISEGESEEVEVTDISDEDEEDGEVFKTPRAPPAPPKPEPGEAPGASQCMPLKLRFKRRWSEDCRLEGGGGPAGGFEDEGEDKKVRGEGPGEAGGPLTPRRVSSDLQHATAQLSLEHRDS
Procedure, shortened: as §1

[12] = biological target: T7, ETV3L (Homo sapiens, UniProt Q6ZN32 1-361); details: protein: recombinant; tags: N-terminal GST; dsDNA, one strand shown
T7 sequence: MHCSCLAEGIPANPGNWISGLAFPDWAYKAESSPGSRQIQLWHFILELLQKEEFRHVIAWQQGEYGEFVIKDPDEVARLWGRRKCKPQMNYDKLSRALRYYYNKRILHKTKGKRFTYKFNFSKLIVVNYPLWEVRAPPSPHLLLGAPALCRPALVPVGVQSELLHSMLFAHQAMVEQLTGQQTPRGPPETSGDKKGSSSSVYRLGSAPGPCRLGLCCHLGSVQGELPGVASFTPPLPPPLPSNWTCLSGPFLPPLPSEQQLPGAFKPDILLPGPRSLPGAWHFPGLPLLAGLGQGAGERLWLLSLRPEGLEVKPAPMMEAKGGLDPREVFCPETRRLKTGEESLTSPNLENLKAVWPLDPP
Procedure, shortened: as §1

[13] = biological target: T8, ETS2 (Homo sapiens, UniProt P15036 1-469); details: protein: recombinant; tags: N-terminal GST; dsDNA, one strand shown
T8 sequence: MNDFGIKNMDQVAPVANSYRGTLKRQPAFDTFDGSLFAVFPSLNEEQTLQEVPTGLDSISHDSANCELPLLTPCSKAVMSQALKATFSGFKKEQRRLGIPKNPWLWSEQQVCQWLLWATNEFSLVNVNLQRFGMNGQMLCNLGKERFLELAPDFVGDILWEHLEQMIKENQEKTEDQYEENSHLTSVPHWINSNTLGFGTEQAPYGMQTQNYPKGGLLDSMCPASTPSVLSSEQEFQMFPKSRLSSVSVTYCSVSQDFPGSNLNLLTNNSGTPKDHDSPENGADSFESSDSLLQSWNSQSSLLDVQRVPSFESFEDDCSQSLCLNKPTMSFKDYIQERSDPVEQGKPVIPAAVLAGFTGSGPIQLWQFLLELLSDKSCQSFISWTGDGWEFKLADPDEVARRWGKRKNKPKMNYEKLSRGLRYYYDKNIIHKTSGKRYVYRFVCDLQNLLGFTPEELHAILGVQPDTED
Procedure, shortened: as §1

[14] = biological target: T9, SPDEF (Homo sapiens, UniProt O95238 1-335); details: protein: recombinant; tags: N-terminal GST; dsDNA, one strand shown
T9 sequence: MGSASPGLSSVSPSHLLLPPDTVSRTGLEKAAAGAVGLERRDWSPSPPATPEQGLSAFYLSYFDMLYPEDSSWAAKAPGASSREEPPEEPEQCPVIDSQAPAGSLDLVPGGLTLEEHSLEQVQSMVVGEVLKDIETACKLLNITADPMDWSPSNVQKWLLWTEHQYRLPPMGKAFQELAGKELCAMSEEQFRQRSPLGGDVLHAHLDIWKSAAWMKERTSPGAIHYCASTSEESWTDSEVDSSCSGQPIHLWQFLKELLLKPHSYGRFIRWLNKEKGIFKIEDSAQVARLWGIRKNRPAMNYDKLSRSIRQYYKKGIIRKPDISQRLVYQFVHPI
Procedure, shortened: as §1

[15] = biological target: T10, ETV7 (Homo sapiens, UniProt Q9Y603 1-341); details: protein: recombinant; tags: N-terminal GST; dsDNA, one strand shown
T10 sequence: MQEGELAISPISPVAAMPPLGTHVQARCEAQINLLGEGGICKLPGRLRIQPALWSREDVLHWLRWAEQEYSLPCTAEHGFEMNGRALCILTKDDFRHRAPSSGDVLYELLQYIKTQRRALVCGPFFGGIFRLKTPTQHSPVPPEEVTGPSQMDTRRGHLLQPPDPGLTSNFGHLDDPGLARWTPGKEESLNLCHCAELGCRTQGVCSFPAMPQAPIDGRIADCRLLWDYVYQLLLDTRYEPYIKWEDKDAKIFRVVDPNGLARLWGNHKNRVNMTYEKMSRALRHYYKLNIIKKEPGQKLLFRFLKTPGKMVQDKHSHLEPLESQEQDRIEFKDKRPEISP
Procedure, shortened: as §1

[16] = biological target: T11, ELF5 (Homo sapiens, UniProt Q9UKW6-2 1-255); details: protein: recombinant; tags: N-terminal GST; dsDNA, one strand shown
T11 sequence: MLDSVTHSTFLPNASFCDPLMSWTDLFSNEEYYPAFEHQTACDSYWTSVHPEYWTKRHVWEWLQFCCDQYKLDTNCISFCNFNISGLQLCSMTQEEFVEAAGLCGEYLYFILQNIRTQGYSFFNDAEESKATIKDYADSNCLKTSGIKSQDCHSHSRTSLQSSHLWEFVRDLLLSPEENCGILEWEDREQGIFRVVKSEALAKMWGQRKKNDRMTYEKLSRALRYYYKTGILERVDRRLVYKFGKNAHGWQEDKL
Procedure, shortened: as §1

[17] = biological target: T12, ETV3 (Homo sapiens, UniProt P41162-2 1-143); details: protein: recombinant; tags: N-terminal GST; dsDNA, one strand shown
T12 sequence: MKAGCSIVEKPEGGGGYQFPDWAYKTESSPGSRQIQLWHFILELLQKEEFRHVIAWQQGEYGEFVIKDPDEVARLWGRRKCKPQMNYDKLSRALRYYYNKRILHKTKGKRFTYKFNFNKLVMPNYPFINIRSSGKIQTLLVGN
Procedure, shortened: as §1

[18] = biological target: ETV6 (Homo sapiens, UniProt P41212 1-452); details: protein: recombinant; tags: N-terminal GST; dsDNA, one strand shown
Procedure, shortened: as §1

ELF4, sequence (Q99607 whole entry): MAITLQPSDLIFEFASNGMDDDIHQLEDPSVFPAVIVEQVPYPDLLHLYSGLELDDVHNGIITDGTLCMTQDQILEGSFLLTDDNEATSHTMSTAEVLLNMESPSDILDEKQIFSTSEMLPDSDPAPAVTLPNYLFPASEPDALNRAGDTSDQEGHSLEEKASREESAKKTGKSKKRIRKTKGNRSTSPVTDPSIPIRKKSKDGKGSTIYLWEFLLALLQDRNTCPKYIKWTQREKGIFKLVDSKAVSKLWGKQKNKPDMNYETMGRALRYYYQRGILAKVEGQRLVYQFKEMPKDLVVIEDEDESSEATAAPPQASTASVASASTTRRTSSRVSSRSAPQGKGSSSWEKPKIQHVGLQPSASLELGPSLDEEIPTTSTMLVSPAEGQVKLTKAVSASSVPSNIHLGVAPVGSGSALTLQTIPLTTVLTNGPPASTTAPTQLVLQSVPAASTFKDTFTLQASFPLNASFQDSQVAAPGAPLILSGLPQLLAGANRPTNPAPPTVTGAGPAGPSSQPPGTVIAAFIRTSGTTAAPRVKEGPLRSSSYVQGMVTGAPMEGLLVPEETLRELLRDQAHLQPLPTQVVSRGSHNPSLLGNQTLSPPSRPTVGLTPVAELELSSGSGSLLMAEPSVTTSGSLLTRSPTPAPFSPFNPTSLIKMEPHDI
ETV5, sequence (P41161 whole entry): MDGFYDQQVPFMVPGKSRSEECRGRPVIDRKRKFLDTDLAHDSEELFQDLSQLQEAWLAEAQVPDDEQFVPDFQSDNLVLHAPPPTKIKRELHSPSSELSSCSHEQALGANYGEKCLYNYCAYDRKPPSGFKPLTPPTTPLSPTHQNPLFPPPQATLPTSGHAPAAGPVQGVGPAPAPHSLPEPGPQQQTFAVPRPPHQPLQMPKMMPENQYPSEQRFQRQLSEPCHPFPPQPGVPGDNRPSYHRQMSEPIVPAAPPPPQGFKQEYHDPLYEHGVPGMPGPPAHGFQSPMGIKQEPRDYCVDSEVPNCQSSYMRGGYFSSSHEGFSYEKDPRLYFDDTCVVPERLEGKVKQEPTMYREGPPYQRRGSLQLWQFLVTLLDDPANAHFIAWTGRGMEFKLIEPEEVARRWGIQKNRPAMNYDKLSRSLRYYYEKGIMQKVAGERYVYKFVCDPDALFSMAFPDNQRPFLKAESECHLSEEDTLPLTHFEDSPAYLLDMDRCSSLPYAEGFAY
ETV6, sequence (P41212 whole entry): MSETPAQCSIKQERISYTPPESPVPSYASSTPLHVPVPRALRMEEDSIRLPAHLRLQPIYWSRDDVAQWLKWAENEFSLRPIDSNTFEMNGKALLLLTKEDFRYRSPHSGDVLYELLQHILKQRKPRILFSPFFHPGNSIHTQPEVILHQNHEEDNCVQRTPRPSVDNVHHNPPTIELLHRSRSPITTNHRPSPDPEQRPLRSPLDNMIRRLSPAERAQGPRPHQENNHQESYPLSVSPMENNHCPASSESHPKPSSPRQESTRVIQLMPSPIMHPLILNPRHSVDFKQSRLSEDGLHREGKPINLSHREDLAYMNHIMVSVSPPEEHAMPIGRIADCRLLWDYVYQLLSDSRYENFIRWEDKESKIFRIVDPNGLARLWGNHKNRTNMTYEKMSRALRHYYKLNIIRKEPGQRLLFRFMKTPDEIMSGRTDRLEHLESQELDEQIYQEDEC
HSF1, sequence (Q00613 whole entry): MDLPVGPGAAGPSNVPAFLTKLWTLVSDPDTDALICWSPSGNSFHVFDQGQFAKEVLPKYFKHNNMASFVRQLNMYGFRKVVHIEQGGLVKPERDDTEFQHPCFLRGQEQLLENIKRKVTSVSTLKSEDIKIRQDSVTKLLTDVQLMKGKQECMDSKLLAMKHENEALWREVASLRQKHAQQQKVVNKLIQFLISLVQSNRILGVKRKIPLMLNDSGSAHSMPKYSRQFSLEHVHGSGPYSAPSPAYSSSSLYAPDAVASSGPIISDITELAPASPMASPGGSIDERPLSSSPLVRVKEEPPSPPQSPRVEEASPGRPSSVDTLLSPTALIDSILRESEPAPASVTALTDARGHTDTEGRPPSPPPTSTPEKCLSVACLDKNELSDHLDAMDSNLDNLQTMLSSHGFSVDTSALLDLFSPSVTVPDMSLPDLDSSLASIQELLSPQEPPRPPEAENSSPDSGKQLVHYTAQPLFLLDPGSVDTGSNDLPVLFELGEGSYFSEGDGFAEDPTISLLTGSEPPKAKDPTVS
ETV1, sequence (P50549 whole entry): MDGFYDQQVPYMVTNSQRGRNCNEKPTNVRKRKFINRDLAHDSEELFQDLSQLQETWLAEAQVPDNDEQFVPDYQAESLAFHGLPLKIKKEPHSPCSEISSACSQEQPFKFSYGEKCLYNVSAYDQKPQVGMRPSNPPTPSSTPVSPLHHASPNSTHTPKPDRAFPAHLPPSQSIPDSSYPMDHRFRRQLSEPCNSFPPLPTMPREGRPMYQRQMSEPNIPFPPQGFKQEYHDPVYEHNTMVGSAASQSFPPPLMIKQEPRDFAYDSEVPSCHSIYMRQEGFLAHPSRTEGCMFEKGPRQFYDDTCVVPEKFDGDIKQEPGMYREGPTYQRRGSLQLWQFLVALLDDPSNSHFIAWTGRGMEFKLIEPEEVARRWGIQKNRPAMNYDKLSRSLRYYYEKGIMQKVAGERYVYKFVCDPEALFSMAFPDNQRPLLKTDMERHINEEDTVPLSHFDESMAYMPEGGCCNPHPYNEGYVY
CRX, sequence (O43186 whole entry): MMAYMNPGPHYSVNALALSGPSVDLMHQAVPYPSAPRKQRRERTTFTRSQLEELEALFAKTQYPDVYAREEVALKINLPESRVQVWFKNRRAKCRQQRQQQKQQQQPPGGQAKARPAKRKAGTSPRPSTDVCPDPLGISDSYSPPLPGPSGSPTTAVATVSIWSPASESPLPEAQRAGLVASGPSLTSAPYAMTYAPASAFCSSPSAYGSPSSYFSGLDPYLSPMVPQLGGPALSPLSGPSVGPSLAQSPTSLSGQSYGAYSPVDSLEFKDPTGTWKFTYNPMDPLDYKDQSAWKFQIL

For CTGTTC, the binding signal [1] was 1.33 fold enrichment (6-mer frequency, TF over GST control), the binding signal [2] was 1.39 fold enrichment (6-mer frequency, TF over GST control) and the binding signal [3] was 1.38 fold enrichment (6-mer frequency, TF over GST control). For the same sequence, the binding signal [4] was 1.44 fold enrichment (6-mer frequency, TF over GST control), the binding signal [5] was 1.42 fold enrichment (6-mer frequency, TF over GST control) and the binding signal [6] was 1.19 fold enrichment (6-mer frequency, TF over GST control). For the same sequence, the binding signal [7] was 1.38 fold enrichment (6-mer frequency, TF over GST control), the binding signal [8] was 1.63 fold enrichment (6-mer frequency, TF over GST control) and the binding signal [9] was 1.07 fold enrichment (6-mer frequency, TF over GST control). The binding signal [10] was 1.46 fold enrichment (6-mer frequency, TF over GST control), the binding signal [11] was 1.52 fold enrichment (6-mer frequency, TF over GST control) and the binding signal [12] was 1.31 fold enrichment (6-mer frequency, TF over GST control). For the same sequence, the binding signal [13] was 1.44 fold enrichment (6-mer frequency, TF over GST control), the binding signal [14] was 1.29 fold enrichment (6-mer frequency, TF over GST control) and the binding signal [15] was 1.42 fold enrichment (6-mer frequency, TF over GST control). The binding signal [16] was 1.52 fold enrichment (6-mer frequency, TF over GST control), the binding signal [17] was 1.51 fold enrichment (6-mer frequency, TF over GST control) and the binding signal [18] was 1.44 fold enrichment (6-mer frequency, TF over GST control).
